Activity calls are given as the source filed them. How the source made its calls: active means hit-call score of the fitted dose curve at least 0.9, where 1 is the maximum; inactive means score below 0.9.
Columns and labels:
Settings in all cases: mRNA level, 48 h; actives raise or lower the signal
[1] = read-out: Cyclin D1 (CCND1), CCND1 (gene 595); assay: LTEA_HepaRG_CCND1: Life Technologies and Expression Analysis (LTEA) Assay for Cyclin D1 (CCND1) using HepaRG (AID 2283451);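 on AC50: TaqMan qRT-PCR transcript level normalised to ACTB GAPDH and POLR2A housekeeping genes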
How it was run: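 Expression change is measured by qRT-PCR in HepaRG cells after 48 h treatment across eight concentrations topping at 100 uM, with duplicate wells and DMSO (0.5%) serving as baseline for bidirectional fitting.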

[2] = read-out: catalase (CAT), CAT (gene 847); assay: LTEA_HepaRG_CAT: Life Technologies and Expression Analysis (LTEA) Assay for catalase (CAT) using HepaRG (AID 2283452);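 on AC50: TaqMan qRT-PCR signal normalized to ACTB GAPDH and POLR2A housekeeping genes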
How it was run: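 Differentiated HepaRG cells in serum-free induction medium were dosed 48 h in duplicate, eight half-log concentrations from 100 uM in 0.5% DMSO. Transcript measured by TaqMan qRT-PCR, normalised to ACTB/GAPDH/POLR2A, fitted bidirectionally against DMSO.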

[3] = read-out: flavin-containing dimethylaniline monooxygenases 3 (FMO3), FMO3 (gene 2328); assay: LTEA_HepaRG_FMO3: Life Technologies and Expression Analysis (LTEA) Assay for flavin-containing dimethylaniline monooxygenases 3 (FMO3) using HepaRG (AID 2283453)
How it was run: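 Differentiated HepaRG cells in serum-free induction medium, exposed 48 h in duplicate to 8 half-log concentrations up to 100 uM in 0.5% DMSO. FMO3 mRNA by qRT-PCR, normalized to ACTB, GAPDH, POLR2A; bidirectional fit vs DMSO.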

[4] = read-out: Cytochrome P450 (CYP1A1), CYP1A1 (gene 1543); assay: LTEA_HepaRG_CYP1A1: Life Technologies and Expression Analysis (LTEA) Assay for Cytochrome P450 (CYP1A1) using HepaRG (AID 2283454)
How it was run: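 Using HepaRG cultures with 0.5% DMSO as vehicle, eight-concentration exposures (max 100 uM) lasted 48 h. Transcript levels were measured by TaqMan qRT-PCR and normalized to ACTB, GAPDH and POLR2A.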

[5] = read-out: CFLAR gene, CFLAR (gene 8837); assay: LTEA_HepaRG_CFLAR: Life Technologies and Expression Analysis (LTEA) Assay for CFLAR gene using HepaRG (AID 2283455)
How it was run: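 HepaRG cells were plated for 48 h, switched to serum-free induction medium, then exposed in duplicate for 48 h to 8 concentrations (top 100 uM, half-log steps, 0.5% DMSO). CFLAR mRNA was measured by qRT-PCR, normalized to ACTB, GAPDH and POLR2A.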

[6] = read-out: Forkhead box O1 (FOXO1), FOXO1 (gene 2308); assay: LTEA_HepaRG_FOXO1: Life Technologies and Expression Analysis (LTEA) Assay for Forkhead box O1 (FOXO1) using HepaRG (AID 2283456)
How it was run: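 Differentiated human HepaRG cells in serum-free induction medium were exposed in duplicate for 48 h to eight half-log concentrations (top 100 uM, 0.5% DMSO). FOXO1 mRNA was measured by TaqMan qRT-PCR, normalised to ACTB, GAPDH and POLR2A, and fitted bidirectionally against DMSO.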

[7] = read-out: growth arrest and DNA damage 45 (GADD45A), GADD45A (gene 1647); assay: LTEA_HepaRG_GADD45A: Life Technologies and Expression Analysis (LTEA) Assay for growth arrest and DNA damage 45 (GADD45A) using HepaRG (AID 2283458)
How it was run: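 Cells plated and cultured 48 h, switched to serum-free induction medium, then dosed for 48 h (100 uM top, half-log dilutions, 0.5% DMSO). RNA was isolated and transcript measured by Fluidigm qRT-PCR.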

[8] = read-out: Forkhead box O3 (FOXO3), FOXO3 (gene 2309); assay: LTEA_HepaRG_FOXO3: Life Technologies and Expression Analysis (LTEA) Assay for Forkhead box O3 (FOXO3) using HepaRG (AID 2283459)
How it was run: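 Differentiated human HepaRG cells in serum-free induction medium were exposed in duplicate for 48 h to eight half-log concentrations up to 100 uM in 0.5% DMSO. FOXO3 mRNA was quantified by qRT-PCR, normalized to ACTB, GAPDH and POLR2A, with bidirectional fitting versus DMSO.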

[9] = read-out: ABC Transporter (ABCB1), ABCB1 (gene 5243); assay: LTEA_HepaRG_ABCB1: Life Technologies and Expression Analysis (LTEA) Assay for ABC Transporter (ABCB1) using HepaRG (AID 2283460)
How it was run: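 Differentiated human HepaRG cells, plated 48 h then switched to serum-free induction medium, were exposed in duplicate to eight half-log concentrations up to 100 uM in 0.5% DMSO for 48 h. ABCB1 mRNA was measured by TaqMan qRT-PCR, normalized to ACTB/GAPDH/POLR2A.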

[10] = read-out: growth arrest and DNA damage 45 (GADD45B), GADD45B (gene 4616); assay: LTEA_HepaRG_GADD45B: Life Technologies and Expression Analysis (LTEA) Assay for growth arrest and DNA damage 45 (GADD45B) using HepaRG (AID 2283461)
How it was run: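 Human HepaRG monolayers receive chemicals for 48 h at eight half-log concentrations, highest 100 uM, in 0.5% DMSO. Expression is measured by TaqMan qRT-PCR and normalized to ACTB, GAPDH and POLR2A.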

[11] = read-out: ABC Transporter (ABCC3), ABCC3 (gene 8714); assay: LTEA_HepaRG_ABCC3: Life Technologies and Expression Analysis (LTEA) Assay for ABC Transporter (ABCC3) using HepaRG (AID 2283462)
How it was run: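 Transcriptional change of ABCC3 in HepaRG after 48 h treatment, determined by qRT-PCR normalized to endogenous controls. Concentrations spanned eight half-log steps to 100 uM in 0.5% DMSO.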

[12] = read-out: ABC Transporter (ABCB11), ABCB11 (gene 8647); assay: LTEA_HepaRG_ABCB11: Life Technologies and Expression Analysis (LTEA) Assay for ABC Transporter (ABCB11) using HepaRG (AID 2283463)
How it was run: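 Differentiated human HepaRG cells were exposed for 48 h in serum-free induction medium to eight half-log concentrations up to 100 uM in 0.5% DMSO. ABCB11 mRNA was quantified by qRT-PCR, normalized to ACTB, GAPDH and POLR2A, and fitted bidirectionally versus DMSO.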

[13] = read-out: ABC Transporter (ABCC2), ABCC2 (gene 1244); assay: LTEA_HepaRG_ABCC2: Life Technologies and Expression Analysis (LTEA) Assay for ABC Transporter (ABCC2) using HepaRG (AID 2283464)
How it was run: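 After plating and 48 h culture, HepaRG medium is replaced with serum-free induction medium and chemicals are added (8 concentrations, max 100 uM, 0.5% DMSO) for 48 h. Total RNA then undergoes qRT-PCR for ABCC2 with housekeeping normalization.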

[14] = read-out: Broad substrate specificity ATP-binding cassette transporter ABCG2 (Homo sapiens) (UniProt Q9UNQ0); assay: LTEA_HepaRG_ABCG2: Life Technologies and Expression Analysis (LTEA) Assay for ABC Transporter (ABCG2) using HepaRG (AID 2283465)
How it was run: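 Differentiated HepaRG cells in serum-free induction medium were exposed for 48 h, in duplicate, to eight half-log concentrations up to 100 uM in 0.5% DMSO. ABCG2 mRNA was measured by TaqMan qRT-PCR, normalized to ACTB, GAPDH and POLR2A, and fitted bidirectionally versus DMSO.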

[15] = read-out: ATP-citrate lyase (ACLY), ACLY (gene 47); assay: LTEA_HepaRG_ACLY: Life Technologies and Expression Analysis (LTEA) Assay for ATP-citrate lyase (ACLY) using HepaRG (AID 2283466)
How it was run: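 Differentiated human HepaRG cells in serum-free induction medium exposed 48 h, in duplicate, to eight half-log concentrations from 100 uM top in 0.5% DMSO; ACLY mRNA measured by qRT-PCR, normalized to ACTB, GAPDH, POLR2A, fitted bidirectionally versus DMSO.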

[16] = read-out: Peroxisomal acyl-coenzyme A oxidase 1 (ACOX1) gene, ACOX1 (gene 51); assay: LTEA_HepaRG_ACOX1: Life Technologies and Expression Analysis (LTEA) Assay for Peroxisomal acyl-coenzyme A oxidase 1 (ACOX1) gene using HepaRG (AID 2283467)
How it was run: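 Differentiated human HepaRG cells were exposed in duplicate for 48 h in serum-free induction medium to eight half-log concentrations up to 100 uM in 0.5% DMSO. ACOX1 mRNA was then quantified by TaqMan qRT-PCR, normalized to ACTB, GAPDH and POLR2A.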

[17] = read-out: Alkaline Phosphatase, Placental (ALPP) gene, ALPP (gene 250); assay: LTEA_HepaRG_ALPP: Life Technologies and Expression Analysis (LTEA) Assay for Alkaline Phosphatase, Placental (ALPP) gene using HepaRG (AID 2283468)
How it was run: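 Using human liver HepaRG cells, chemicals are tested in duplicate over 48 h at half-log concentrations topping at 100 uM; phenobarbital 1 mM serves as induction control. ALPP mRNA change by qRT-PCR, bidirectional fit against vehicle.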

[18] = read-out: Bcl-2 (BAD) gene, BAD (gene 572); assay: LTEA_HepaRG_BAD: Life Technologies and Expression Analysis (LTEA) Assay for Bcl-2 (BAD) gene using HepaRG (AID 2283469)
How it was run: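 Differentiated human HepaRG cells in serum-free induction medium were exposed in duplicate for 48 h to eight concentrations (top 100 uM, half-log steps, 0.5% DMSO). BAD mRNA was quantified by qRT-PCR normalised to ACTB, GAPDH and POLR2A, with bidirectional fitting versus DMSO.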

[19] = read-out: Bcl-2 (BAX) gene, BAX (gene 581); assay: LTEA_HepaRG_BAX: Life Technologies and Expression Analysis (LTEA) Assay for Bcl-2 (BAX) gene using HepaRG (AID 2283470)
How it was run: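 HepaRG (human liver), 48 h exposure, duplicate wells. 8-pt curve, half-log from 100 uM, 0.5% DMSO. BAX transcript by TaqMan qRT-PCR; ACTB/GAPDH/POLR2A normalization; gain or loss vs DMSO baseline.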

Chain of Broad substrate specificity ATP-binding cassette transporter ABCG2 (Homo sapiens) (Q9UNQ0 whole entry, looked up): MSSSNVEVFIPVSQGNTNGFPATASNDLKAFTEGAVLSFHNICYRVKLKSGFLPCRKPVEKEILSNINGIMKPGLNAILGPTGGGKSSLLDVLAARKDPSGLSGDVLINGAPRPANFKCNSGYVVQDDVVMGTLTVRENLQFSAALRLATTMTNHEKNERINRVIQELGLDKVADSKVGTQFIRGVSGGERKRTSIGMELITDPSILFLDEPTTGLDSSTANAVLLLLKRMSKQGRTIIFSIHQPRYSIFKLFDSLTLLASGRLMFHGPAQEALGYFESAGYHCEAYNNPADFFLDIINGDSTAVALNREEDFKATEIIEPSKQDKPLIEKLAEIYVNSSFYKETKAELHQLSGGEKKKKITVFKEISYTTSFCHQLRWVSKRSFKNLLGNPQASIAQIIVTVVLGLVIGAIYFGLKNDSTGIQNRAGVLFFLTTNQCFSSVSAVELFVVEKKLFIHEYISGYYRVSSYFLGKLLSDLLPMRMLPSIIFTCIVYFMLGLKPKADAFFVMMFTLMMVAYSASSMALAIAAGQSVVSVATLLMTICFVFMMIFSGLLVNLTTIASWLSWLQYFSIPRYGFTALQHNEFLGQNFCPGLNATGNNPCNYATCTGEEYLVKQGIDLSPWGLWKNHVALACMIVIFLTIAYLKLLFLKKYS

## COC(=O)CCCC(=O)OC
[1]
  outcome: inactive
[2]
  outcome: inactive
[3]
  outcome: inactive
[4]
  outcome: inactive
[5]
  outcome: inactive
[6]
  outcome: inactive
[7]
  outcome: inactive
[8]
  outcome: inactive
[9]
  outcome: inactive
[10]
  outcome: inactive
[11]
  AC50: 0.263 µM (active)
[12]
  outcome: inactive
[13]
  outcome: inactive
[14]
  outcome: inactive
[15]
  outcome: inactive
[16]
  outcome: inactive
[17]
  outcome: inactive
[18]
  outcome: inactive
[19]
  outcome: inactive

## COc1ccc(C(=O)Nc2nc3ccccc3c(NCc3ccccc3)c2C#N)cc1
[1]
  AC50: 16.8 µM (active)
[2]
  AC50: 18.7 µM (active)
[3]
  AC50: 16.2 µM (active)
[4]
  AC50: 1.39 µM (active)
[5]
  outcome: inactive
[6]
  outcome: inactive
[7]
  outcome: inactive
[8]
  outcome: inactive
[9]
  outcome: inactive
[10]
  AC50: 16 µM (active)
[11]
  outcome: inactive
[12]
  AC50: 13.3 µM (active)
[13]
  outcome: inactive
[14]
  AC50: 17.4 µM (active)
[15]
  AC50: 16.5 µM (active)
[16]
  AC50: 13.3 µM (active)
[17]
  outcome: inactive
[18]
  outcome: inactive
[19]
  outcome: inactive

## O=C1c2c(O)cccc2Cc2cccc(O)c21
[1]
  outcome: inactive
[2]
  outcome: inactive
[3]
  outcome: inactive
[4]
  AC50: 22.1 µM (active)
[5]
  outcome: inactive
[6]
  outcome: inactive
[7]
  outcome: inactive
[8]
  outcome: inactive
[9]
  outcome: inactive
[10]
  outcome: inactive
[11]
  outcome: inactive
[12]
  outcome: inactive
[13]
  outcome: inactive
[14]
  outcome: inactive
[15]
  outcome: inactive
[16]
  outcome: inactive
[17]
  outcome: inactive
[18]
  outcome: inactive
[19]
  outcome: inactive

## CC(C)(C)c1ccccc1
[1]
  outcome: inactive
[2]
  outcome: inactive
[3]
  outcome: inactive
[4]
  AC50: 50 µM (active)
[5]
  outcome: inactive
[6]
  outcome: inactive
[7]
  outcome: inactive
[8]
  outcome: inactive
[9]
  outcome: inactive
[10]
  outcome: inactive
[11]
  outcome: inactive
[12]
  outcome: inactive
[13]
  outcome: inactive
[14]
  outcome: inactive
[15]
  outcome: inactive
[16]
  outcome: inactive
[17]
  outcome: inactive
[18]
  outcome: inactive
[19]
  outcome: inactive

## COc1ccc(OC(F)(F)F)cc1CN[C@H]1CCCN[C@H]1c1ccccc1
[1]
  AC50: 87.1 µM (active)
[2]
  AC50: 71.6 µM (active)
[3]
  AC50: 72.7 µM (active)
[4]
  AC50: 12.6 µM (active)
[5]
  AC50: 84.1 µM (active)
[6]
  AC50: 93.8 µM (active)
[7]
  outcome: inactive
[8]
  AC50: 76.3 µM (active)
[9]
  AC50: 83.7 µM (active)
[10]
  outcome: inactive
[11]
  outcome: inactive
[12]
  outcome: inactive
[13]
  AC50: 82.9 µM (active)
[14]
  outcome: inactive
[15]
  AC50: 95.6 µM (active)
[16]
  AC50: 64.3 µM (active)
[17]
  outcome: inactive
[18]
  outcome: inactive

## CC(C)c1cccc(C(C)C)c1NC(=O)NS(=O)(=O)c1cc(C(C)(C)O)co1
[1]
  outcome: inactive
[2]
  outcome: inactive
[3]
  outcome: inactive
[4]
  outcome: inactive
[5]
  outcome: inactive
[6]
  outcome: inactive
[7]
  outcome: inactive
[8]
  outcome: inactive
[9]
  AC50: 6.65 µM (active)
[10]
  outcome: inactive
[11]
  outcome: inactive
[12]
  outcome: inactive
[13]
  AC50: 3.34 µM (active)
[14]
  AC50: 12.6 µM (active)
[15]
  outcome: inactive
[16]
  outcome: inactive
[17]
  outcome: inactive
[18]
  outcome: inactive
[19]
  outcome: inactive
